Results as given in paper PMC7819943, “Rice protein-binding microarrays: a tool to detect cis-acting elements near promoter regions in rice”.
In all, about 68,000 sequences were measured (“fluorescence intensity (a.u.)”: median about 9,100, highest 2% from about 16,000 on). For the sample, the highest values were picked, then their nearest neighbours and some sequences at random.

Target: OsWRKY34 (Oryza sativa, UniProt Q0JBA9 1-250)
Assay: protein-binding microarray (RPBM); PBS, 2% BSA, 51.3 ng/ul salmon testes DNA, 50 uM zinc acetate, 200 nM TF, 25 C, 1 h; high values mean tight binding
Settings: protein: recombinant; tags: N-terminal polyhistidine and DsRed monomer fusion (pET32a); label: CyDye5-dUTP incorporated in the synthesized complementary strand; 3' TTTTT single-stranded linker to array surface; dsDNA, one strand shown
How it was run: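 A custom Agilent array was converted to double-stranded form by primer extension with Cy5-dUTP and blocked with 2% BSA. Protein at 200 nM in PBS with 2% BSA, salmon testes DNA and 50 µM zinc acetate was applied for 1 h at 25 °C, followed by washing. The proteins were polyhistidine–DsRed N-terminal fusions of transcription factors, expressed in E. coli BL21-CodonPlus and Ni–NTA-purified. The binding signal is per-feature fluorescence intensity (arbitrary units) from an Axon 4000B scanner.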

Chain of OsWRKY34 (Q0JBA9 entry or part of it): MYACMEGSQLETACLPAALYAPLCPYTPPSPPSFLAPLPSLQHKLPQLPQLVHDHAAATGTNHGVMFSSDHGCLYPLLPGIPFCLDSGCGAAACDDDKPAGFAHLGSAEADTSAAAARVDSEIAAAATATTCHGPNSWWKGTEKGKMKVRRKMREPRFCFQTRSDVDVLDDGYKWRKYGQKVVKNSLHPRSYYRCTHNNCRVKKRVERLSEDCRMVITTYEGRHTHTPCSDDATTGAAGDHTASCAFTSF

Sequence | binding signal
GGCATCCTACACTCTAGCTAGCCCACAGTCCGCTGCCGGCCGGAGTCACCTAGTGCAG | 8790 fluorescence intensity (a.u.)
GGGATATATCCTTTGACCGGTCAAACCTCGCGACTTCTTCCGGAGTCACCTAGTGCAG | 18800 fluorescence intensity (a.u.)
TGCCGTGGGATGGGGTTGCGGGAGGAGGAGGGTGCTACTACGGAGTCACCTAGTGCAG | 17000 fluorescence intensity (a.u.)
ACCTTTGCTCACGATCCCAATGGCTTTAATTATGTACCACCGGAGTCACCTAGTGCAG | 8830 fluorescence intensity (a.u.)
TGCTTAGTTGCCCTACAACCTTTTTACAGGCTATATTTATCGGAGTCACCTAGTGCAG | 8110 fluorescence intensity (a.u.)
ACGTGTTTGACCATTCGTTTTATTCAAATCATTTAAGTAACGGAGTCACCTAGTGCAG | 9230 fluorescence intensity (a.u.)
TGGCCGGAGCTAGGGTGGGTGGGTGGTTGGCCGCACCACCCGGAGTCACCTAGTGCAG | 8250 fluorescence intensity (a.u.)
TCCCCATGCCATGCAAAATAAATATCCATATTACCGTTTCCGGAGTCACCTAGTGCAG | 8320 fluorescence intensity (a.u.)
AACTTCAGTCCTTTTCCATCACATCAACCTGTCATATACACGGAGTCACCTAGTGCAG | 8220 fluorescence intensity (a.u.)
TCATTTTGACTTTTTTTAGTCAAACTCTTTTAATTTTAATCGGAGTCACCTAGTGCAG | 19600 fluorescence intensity (a.u.)
TCCTCTCTGTCTTCTGTCTTCTCTTCTTCTTCCTCACCAACGGAGTCACCTAGTGCAG | 11600 fluorescence intensity (a.u.)
TCACTTTTCATGTACAAAACATGTTGATATTGTGGTTGGTCGGAGTCACCTAGTGCAG | 8200 fluorescence intensity (a.u.)
TATATCACATTTAATTATTTTTCCCATGTTCTTGTTTTAACGGAGTCACCTAGTGCAG | 9480 fluorescence intensity (a.u.)
TTTGACGCCGTTGACTTTTTTAAAAATGTTTGACCGTTCACGGAGTCACCTAGTGCAG | 25100 fluorescence intensity (a.u.)
GATTTGGTCTGGTTTGGTTGGAGGTTAGCTCGCCTCTGATCGGAGTCACCTAGTGCAG | 19400 fluorescence intensity (a.u.)
CATTTATCTATTTATCTATCTATATATATTATATTATATTCGGAGTCACCTAGTGCAG | 8560 fluorescence intensity (a.u.)
TTGCTAAAAAGTCAACGGTGTCAAATATTTCGAAACGGAGCGGAGTCACCTAGTGCAG | 12300 fluorescence intensity (a.u.)
CTTCTCCCATGCGCCGCCGCAATCTCATCTCTCTGTTTTTCGGAGTCACCTAGTGCAG | 9220 fluorescence intensity (a.u.)
GCCGCTTGCCCTCGCAGCCGCTCCGCCTGCCTCCGCCCACCGGAGTCACCTAGTGCAG | 10000 fluorescence intensity (a.u.)

Sequence | binding signal
ACTCCCTCCTTCCCTAAATGTTTGACACCGTTGACTTTTTCGGAGTCACCTAGTGCAG | 19600 fluorescence intensity (a.u.)
CCCCACCGCCCACCGCCCACCGCCCACCCACCTCCGCACCCGGAGTCACCTAGTGCAG | 11600 fluorescence intensity (a.u.)
ATCGTACCATTATTCAAAATTTTAAATAGTTACATGTTCACGGAGTCACCTAGTGCAG | 8120 fluorescence intensity (a.u.)
GCTCTCTTCTCGCCGCCTCGGCCTCGCCGCCGTGGCCGCCCGGAGTCACCTAGTGCAG | 9500 fluorescence intensity (a.u.)
GAGCATTGGGTTGGGCCTTCCTTTCTTGTATTCGGCTTCTCGGAGTCACCTAGTGCAG | 16500 fluorescence intensity (a.u.)
TCCCCGTTACCGAGCGCCGCCGCCTCCGCCTCCACCTCTACGGAGTCACCTAGTGCAG | 10100 fluorescence intensity (a.u.)
ACACTCTATTAAGAGGATCCGTTTCATTTTTTGTTCCATCCGGAGTCACCTAGTGCAG | 8760 fluorescence intensity (a.u.)
GGGATTTCATATATCTGGTTTTGCGGTTGGGGACGATTTTCGGAGTCACCTAGTGCAG | 12300 fluorescence intensity (a.u.)
GACACTGTTGACTTTTTAGCACATATTTGACCGTTCGTCTCGGAGTCACCTAGTGCAG | 21300 fluorescence intensity (a.u.)
TGCCTAACAATTCTTTTTATTCGCGACGTCAATATACTACCGGAGTCACCTAGTGCAG | 9730 fluorescence intensity (a.u.)
GACACCGTTAACTTTTTAGCATATGTTTGACCGTTCGTCTCGGAGTCACCTAGTGCAG | 10600 fluorescence intensity (a.u.)
TTCTTAACATGTTCGCATATGAAAATAGACTTATTTTTTACGGAGTCACCTAGTGCAG | 8130 fluorescence intensity (a.u.)
TTACCATGGTGCATTTACGGCTGTGATCGCTTTGTTGTACCGGAGTCACCTAGTGCAG | 9370 fluorescence intensity (a.u.)
CCCTTGACAGCACAGAGGCAACAGCAAAACACACTCTCATCGGAGTCACCTAGTGCAG | 8580 fluorescence intensity (a.u.)
CGGGAGAGGGAGGTGATGATGGGGCGGCGGAGGATTGGAGCGGAGTCACCTAGTGCAG | 8130 fluorescence intensity (a.u.)
TTTCACCTAGTCCTAGCCTAATTCGTCTATCTTTATCAATCGGAGTCACCTAGTGCAG | 9710 fluorescence intensity (a.u.)
GTGCAGTTGTCTTCTTCTGTTCTTTGGTCATATAGTAGTTCGGAGTCACCTAGTGCAG | 14900 fluorescence intensity (a.u.)
TGTCACATTTTTCGTCGTCTCCATCTTCATCTTCTTGTCGCGGAGTCACCTAGTGCAG | 11200 fluorescence intensity (a.u.)
ATCATCACTCCATTGCCGCTGTATTTGTTGTCATCGTTTTCGGAGTCACCTAGTGCAG | 11200 fluorescence intensity (a.u.)

Sequence | binding signal
GTTTGTTGCAGTTTGGTGTGTATGTTTGTTGCACTTTGATCGGAGTCACCTAGTGCAG | 9920 fluorescence intensity (a.u.)
GATGCGGGTGAGGTGCCGCGCTGTGGGGAGAGAGGGTGGGCGGAGTCACCTAGTGCAG | 8560 fluorescence intensity (a.u.)
AGAACTAGAAGACCACACGCTGTCTCACTTGTTGCAAAATCGGAGTCACCTAGTGCAG | 8050 fluorescence intensity (a.u.)
TTCATGTCAGAATCCTATGTTTTTCCTATTCCTTTGTTTTCGGAGTCACCTAGTGCAG | 11000 fluorescence intensity (a.u.)
GTTTTTCCTCTCTGCTTGTAACGCGTGATGTAAAATTTTCCGGAGTCACCTAGTGCAG | 11000 fluorescence intensity (a.u.)
AATGTATGACGCCGTTGACTTTTTGCCCAACGTTTGACCACGGAGTCACCTAGTGCAG | 38700 fluorescence intensity (a.u.)
CCTTCTTGTCCTGCTCCCGCGCCGGCTCCGACCGGGTCCTCGGAGTCACCTAGTGCAG | 8600 fluorescence intensity (a.u.)
AATCTCCATCTTCTTGCTCGTACAACGTAAATACTCGTCTCGGAGTCACCTAGTGCAG | 8830 fluorescence intensity (a.u.)
GTAGTAGGTAGCAGCAGTCTCAAACATGTCTTCTGAGTAGCGGAGTCACCTAGTGCAG | 9420 fluorescence intensity (a.u.)
AAGATTTGCTGGGAGGGTGGGGTGGGGATTAGTCCCTAAACGGAGTCACCTAGTGCAG | 24500 fluorescence intensity (a.u.)
GCTAAATACCAGCGAAGCAGTCGCCCGCGCAAACGCGCGCCGGAGTCACCTAGTGCAG | 8220 fluorescence intensity (a.u.)
GATCGCTCCATAAACATGCAATATATCAATTTTAACTTTTCGGAGTCACCTAGTGCAG | 8900 fluorescence intensity (a.u.)
TTGTATGATGCCGTTGATTTTTTTTGTCTAACGTTTAACCCGGAGTCACCTAGTGCAG | 8360 fluorescence intensity (a.u.)
TTGTGCTGGTTTTGGTTTTGGTTTTGGGTTGCATGTATGTCGGAGTCACCTAGTGCAG | 9790 fluorescence intensity (a.u.)
TGTTGGTGAATGGTAATTTTTTGGGTTGATATGTTGCTGACGGAGTCACCTAGTGCAG | 9580 fluorescence intensity (a.u.)
TGCAGATTTGGTTTTTCTTTTTTTTCGCACGTTCTCTTTCCGGAGTCACCTAGTGCAG | 15700 fluorescence intensity (a.u.)
CCACTCACCACGCGCGCTGCCCGCTTGCCTCCTCTGCCCACGGAGTCACCTAGTGCAG | 10200 fluorescence intensity (a.u.)
GCCATCAAGCTACGCCATTCAGCATTGCAACGACGACGTCCGGAGTCACCTAGTGCAG | 64300 fluorescence intensity (a.u.)
